Measurements reported in publication PMC4336329 (PLoS ONE, 2015).
Among all 310,000 compounds or so, about 14,000 (4.5%) showed an effect of 50% or more. The effect is printed as a negative number. Only a selection was taken, and strong results are over-represented in it overall.

biological target: human ether-à-go-go-related gene (hERG) potassium channel (human, UniProt Q12809); experiment: primary screen, population patch clamp on CHO cells stably expressing hERG; higher = less effect of the substance
Sequence (Q12809 whole entry, looked up): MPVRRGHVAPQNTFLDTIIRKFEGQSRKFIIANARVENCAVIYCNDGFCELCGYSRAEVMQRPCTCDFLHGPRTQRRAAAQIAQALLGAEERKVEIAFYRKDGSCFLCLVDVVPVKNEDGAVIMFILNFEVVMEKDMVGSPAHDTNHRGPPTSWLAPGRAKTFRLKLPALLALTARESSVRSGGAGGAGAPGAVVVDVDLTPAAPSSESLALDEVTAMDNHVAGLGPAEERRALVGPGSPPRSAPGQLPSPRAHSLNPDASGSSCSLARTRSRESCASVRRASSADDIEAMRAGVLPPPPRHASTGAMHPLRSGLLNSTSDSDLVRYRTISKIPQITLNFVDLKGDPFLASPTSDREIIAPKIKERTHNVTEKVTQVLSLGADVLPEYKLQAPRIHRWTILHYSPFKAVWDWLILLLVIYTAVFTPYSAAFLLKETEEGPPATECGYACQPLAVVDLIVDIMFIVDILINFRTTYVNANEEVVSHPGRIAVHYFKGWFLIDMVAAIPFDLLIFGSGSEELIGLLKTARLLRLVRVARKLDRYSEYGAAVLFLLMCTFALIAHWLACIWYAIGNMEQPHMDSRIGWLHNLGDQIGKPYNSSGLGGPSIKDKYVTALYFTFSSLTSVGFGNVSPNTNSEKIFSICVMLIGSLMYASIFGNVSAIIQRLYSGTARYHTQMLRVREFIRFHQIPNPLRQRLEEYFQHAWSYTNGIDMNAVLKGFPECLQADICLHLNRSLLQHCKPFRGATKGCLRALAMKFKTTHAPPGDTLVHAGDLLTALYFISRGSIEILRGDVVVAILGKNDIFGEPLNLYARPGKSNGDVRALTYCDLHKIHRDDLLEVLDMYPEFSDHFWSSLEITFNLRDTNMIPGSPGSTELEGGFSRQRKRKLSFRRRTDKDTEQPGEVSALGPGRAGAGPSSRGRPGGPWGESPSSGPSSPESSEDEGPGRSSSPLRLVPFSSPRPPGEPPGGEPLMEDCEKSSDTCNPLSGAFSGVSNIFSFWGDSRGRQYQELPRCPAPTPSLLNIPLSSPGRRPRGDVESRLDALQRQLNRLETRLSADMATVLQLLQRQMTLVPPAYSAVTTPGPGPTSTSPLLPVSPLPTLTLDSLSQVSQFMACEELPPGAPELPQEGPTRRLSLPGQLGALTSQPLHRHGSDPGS
Experimental: Briefly, Chinese hamster ovary (CHO) cells stably expressing the hERG channel were dislodged from tissue culture flasks and dispensed into PPC plates. […] During the recording, background leak currents were estimated by a 100 ms step to -80 mV from an initial holding potential of -70 mV and subtracted from the subsequent current measurement. The campaign was conducted in two phases using slight differences in recording protocol. In the first phase, the initial voltage pulse used a 100 ms step to -30 mV from a holding potential of -70 mV, a 2 s conditioning step to +25 mV, and a 2 s test step to -30 mV. During the second phase of the screen, the potential during the conditioning step was raised to +45 mV. In both phases of the campaign, a secondary voltage pulse was applied using the same parameters as the second phase initial pulse. The initial and secondary pulses were applied in the absence of compound, and upon application of 1 μM and 10 μM test concentrations. […]
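Further: peak tail current of the secondary pulse compared with the same well before compound.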

SMILES | hERG current change (%, negative = inhibition) at 10uM [%]
COc1ccc(CNc2ccc(S(N)(=O)=O)cc2)cc1 | -52.6
Nc1ccc(C(=O)OCc2ccncc2)cc1[N+](=O)[O-] | -28.7
O=S(=O)(Cc1ccccc1Cl)N1CCCCC1 | 1.5
CC(C)Cc1oc(C(=O)O)cc1CN.Cl | -4.32
C1=C(c2c[nH]c3ccccc23)CCNC1 | 7.59
CCCC1C(C(=O)OCC)=C(C)NC(C)=C1C(=O)OCC | 10.7
O=C(/C=C/c1ccc(Cl)cc1)N1CCN(c2ccccn2)CC1 | -32.3
CS/C(=N/S(=O)(=O)c1ccc(C)cc1)c1ccccc1 | -3.56
CCn1c(SCC(N)=O)nc2sc3c(c2c1=O)CCCC3 | 1.24
COc1cc(CN2CCCC(C(=O)N3CCc4ccccc4C3)C2)cc(OC)c1OC (stereo not drawn) | -62
COc1ccc(NC(C)=O)cc1NS(=O)(=O)c1ccc2c(c1)OCCO2 | 21.4
O=C1CC(C(=O)N2CCOCC2)C2(CCCCC2)O1 (stereo not drawn) | 17.8
CCOc1cc(CN2CCN(C(=O)c3ccco3)CC2)ccc1OC | -28.7
CC(C)c1ccc(/C=C(\NC(=O)c2ccccc2)C(=O)NCCCN2CCOCC2)cc1 | -71.4
CC1=CC(=O)OC1Cc1ccncc1 (stereo not drawn) | 11.3
Cc1nc(N2CCN(Cc3ccccc3)CC2)nc2c1C(=O)CC(C)C2 (stereo not drawn) | -5.32
O=C(CSc1nnc(Cc2ccsc2)o1)c1ccccc1 | -16.7
COc1ccccc1N1CCN(CC(O)COc2ccc3c(C)cc(=O)oc3c2)CC1 (stereo not drawn) | -24.7
COc1ccccc1OCCNC(=O)c1ccc2c(c1)CCC2 | -5.96
CC(=O)Nc1cc2c(cc1C(=O)c1ccc(C)cc1)OCCO2 | 5.77
COc1ccccc1-n1c(-c2ccccc2)c[n+]2c1CCc1ccccc1-2.[Br-] | -74.1

SMILES | hERG current change (%, negative = inhibition) at 10uM [%]
CN(C)C1=NC[C@H](Cc2ccccc2)N1CCc1cccc(F)c1 | -64.1
CC(=O)Nc1ccc(OCC(O)CN2CCN(c3ccc(C)c(Cl)c3)CC2)cc1 (stereo not drawn) | -27.7
CN(C)S(=O)(=O)c1ccc(N2CCCC2)c(C(=O)NCc2ccccc2)c1 | -10
CC(=O)Nc1ccc2nc(SCC(=O)N3CCOCC3)sc2c1 | 18.9
Cc1cccc(OCCn2c(=O)n(C)c3ccccc32)c1 | -13.6
Cc1ccc(C(=O)NCCCN2CCOCC2)c(Cl)c1 | 13
Cc1ccc(-c2csc(NC(=O)C3=NN(C4CCS(=O)(=O)C4)C(=O)CC3)n2)cc1 (stereo not drawn) | -3.9
Cc1cc(O)c(C2=Nc3ccccc3SC(c3ccc(Cl)cc3)C2)c(=O)o1 (stereo not drawn) | 19.4
Cc1cccc(C(=O)O/N=C2/CC3CCC2(C)C3(C)C)c1 (stereo not drawn) | -11
CCOC(=O)C1(CCOc2ccccc2)CCN(Cc2ccc(CO)o2)CC1 | -73.8
CCOC(=O)C1CCN(C(=O)c2ccc(SC)cc2OC)CC1 | -19.8
Cc1cc(C(=O)O)cc(Br)c1N | 4.61
Cc1cc(-c2nnc(SCC(=O)Nc3cccc(F)c3)n2N)n[nH]1 | 6.38
O=C(COc1ccc(F)cc1)Nc1c(C(=O)N2CCC(N3CCCCC3)CC2)oc2ccccc12 | -81.1
O=C(c1ccc(F)cc1)N1CCC(C(=O)N2CCN(S(=O)(=O)c3cccc([N+](=O)[O-])c3)CC2)CC1 | -34.5
CCC(C(=O)Nc1cc(C)nn1-c1nc(C)cc(C)n1)c1ccccc1 (stereo not drawn) | -67.7
COC(=O)c1ccc(CSc2nnc(NC(=O)C3CC(=O)N(Cc4ccc(C)cc4)C3)s2)cc1 (stereo not drawn) | 8.78
CCCCC(O)(CCCC)C(=O)N/N=C(\C)c1ccc(Cl)cc1 | -66.9
Cc1ccc(NC(=O)COC(=O)c2ccc3c(c2)OCCO3)cc1S(=O)(=O)N1CCOCC1 | 6.16
Cc1oc(S(=O)(=O)N2CCCCC2)cc1NC(=O)Nc1ccc(F)cc1 | 3.43
CCOc1ccc(Cc2nc(C)c(CC(=O)N3CCOCC3)c(=O)[nH]2)cc1 | 8.37

SMILES | hERG current change (%, negative = inhibition) at 10uM [%]
COCC(=O)Nc1c(C(=O)N2CCCC2)oc2ccccc12 | 1.46
O=C(O)CN1C(=O)/C(=C/c2ccccc2Br)Oc2ccccc21 | 4.16
O=c1[nH]c2ccc(Cl)cc2c(-c2ccccc2)c1CN1CCOCC1 | -14.7
Cc1sc2ncnc(NCCCN3CCCC3=O)c2c1C | 3.27
Cn1c(C(=O)N2CCC(C(=O)N3CCOCC3)CC2)cc2sccc21 | 7.59
O=[N+]([O-])c1ccc(O)c(Nc2c([N+](=O)[O-])ccc3nonc23)c1 | 16
COCCNC(=O)c1cc2c(-c3ccccc3F)nn(C)c2s1 | -6.2
CCN(CC(=O)Nc1ccc(NC(C)=O)cc1)C(=O)C1CCCN(C(=O)c2ccc(Cl)cc2)C1 (stereo not drawn) | -3.75
CCCN(CCC)Cc1c(C(=O)N/N=C/c2ccsc2)nnn1-c1nonc1N | -14.6
CCOC(=O)CC(NC(=O)c1cc2cc(Br)ccc2oc1=O)c1cccc([N+](=O)[O-])c1 (stereo not drawn) | -27.5
COc1cc(OC)cc(C(=O)NC(=S)Nc2ccc3[nH]c(=O)[nH]c3c2)c1 | -27
CCOc1ccc(/C=C2\SC(=S)N(CCCC(=O)NCCCN3CCOCC3)C2=O)cc1 | -4.5
NC(=O)CSc1nccn1Cc1ccccc1 | 7.57
CN(CCc1ccccn1)C1CCCN(S(=O)(=O)c2ccccc2Cl)C1 (stereo not drawn) | -46.5
Cc1cccc(Nc2nn3c(=O)c4ccccc4nc3s2)c1 | 23.6
Cc1ccc(C2=NN(C(=O)c3ccccc3F)C(c3ccccc3F)C2)cc1 (stereo not drawn) | 19
COc1ccc(CNCCCO)cc1OC | 4.57
COc1ccc(CCN(C)C(=O)C2CCN(Cc3ccc(C)cc3)CC2)cc1OC.O=C(O)C(=O)O | -60.8
CN(C)S(=O)(=O)c1cccc(COc2ccccc2C(=O)Nc2ccccc2)c1 | -14.4
O=C(NCC1CCCN(C(=O)c2cc(Cl)ccc2F)C1)c1ccc(F)cc1 (stereo not drawn) | -6.65
COC(=O)c1cc(NC(=O)c2cccnc2)cc(C(=O)OC)c1 | 11

SMILES | hERG current change (%, negative = inhibition) at 10uM [%]
O=C(Nc1ccc(Br)cc1)N1CCc2ccccc2C1 | 2.91
COc1c(C)cc(C(=O)C2CCCN(Cc3ccccn3)C2)cc1C (stereo not drawn) | -16.5
CCOC(=O)c1cc(NC(=O)CN2CCCC2)cc(C(=O)OCC)c1 | -16.2
O=C(CCC(=O)N1CCN(C(=O)c2ccco2)CC1)c1ccc(F)cc1 | -66.7
CCOC(=O)C1(CC2CC2)CCN(Cc2cn[nH]c2-c2cccc(F)c2)CC1 | -91.6
CCc1cc(C(=O)N2CCN(c3ccccn3)CC2)sc1C | -3.12
Cc1cc(Cl)ccc1OCC(=O)NCc1ccncc1 | -8.3
Clc1cccc(Cl)c1C1N2CCCN12 (stereo not drawn) | 11.4
CCOC(=O)/C(=C/c1ccccc1)NC(=O)c1ccco1 | -7.55
O=C(c1ccc(Cl)cc1)N1CCN(C(=O)C2CCCCC2)CC1 | -2.89
CC1(c2cccc(Br)c2)NC(=O)N(CC(=O)Nc2ccc3c(c2)OCO3)C1=O (stereo not drawn) | -12.5
CCOC(=O)C1CCN(S(=O)(=O)c2ccc(Cl)nc2)CC1 | -2.6
N/C(=N\OC(=O)COc1ccccc1)c1ccccn1 | 13.6
Cc1ccccc1NC(=O)CN1CCN(Cc2ccccc2)CC1 | -36.1
CCn1cc(C(=O)NCc2ccncc2)c(=O)c2cc(F)c(N3CCN(C(=O)c4ccco4)CC3)cc21 | -66.4
O=C(c1ccc(NS(=O)(=O)c2cccs2)cc1)N1CCOCC1 | 14.4
COc1ccc(OC)c(C2CC(c3ccc(NS(C)(=O)=O)cc3)=NN2C(=O)c2ccccc2)c1 (stereo not drawn) | -67.2
CCOC(=O)C1(CCc2ccccc2)CCN(Cc2ccc3c(c2)OCCO3)CC1 | -84.4
O=C1N=C(N2CCOCC2)S/C1=C\c1ccc(OS(=O)(=O)c2ccccc2)cc1 | -49.8
O=C(NC1=NCCS1)c1cc2ccccc2o1 | -23.8
O=C(OCC1OC(n2ccc(=O)[nH]c2=O)C(O)C1OC(=O)c1ccccc1)c1ccccc1 (stereo not drawn) | -67.9
